# Among all 310,000 compounds or so, about 14,000 (4.5%) showed an effect of 50% or more. The effect is printed as a negative number. What follows is part of a selection rich in strong results, with near analogues and random picks from the rest.
# Target: human ether-à-go-go-related gene (hERG) potassium channel (human, UniProt Q12809)
# Experiment: primary screen, population patch clamp on CHO cells stably expressing hERG; higher = less effect of the substance
# 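Further: peak tail current of the secondary pulse compared with the same well before compound.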
# Sequence of human ether-à-go-go-related gene (hERG) potassium channel (Q12809 whole entry, looked up): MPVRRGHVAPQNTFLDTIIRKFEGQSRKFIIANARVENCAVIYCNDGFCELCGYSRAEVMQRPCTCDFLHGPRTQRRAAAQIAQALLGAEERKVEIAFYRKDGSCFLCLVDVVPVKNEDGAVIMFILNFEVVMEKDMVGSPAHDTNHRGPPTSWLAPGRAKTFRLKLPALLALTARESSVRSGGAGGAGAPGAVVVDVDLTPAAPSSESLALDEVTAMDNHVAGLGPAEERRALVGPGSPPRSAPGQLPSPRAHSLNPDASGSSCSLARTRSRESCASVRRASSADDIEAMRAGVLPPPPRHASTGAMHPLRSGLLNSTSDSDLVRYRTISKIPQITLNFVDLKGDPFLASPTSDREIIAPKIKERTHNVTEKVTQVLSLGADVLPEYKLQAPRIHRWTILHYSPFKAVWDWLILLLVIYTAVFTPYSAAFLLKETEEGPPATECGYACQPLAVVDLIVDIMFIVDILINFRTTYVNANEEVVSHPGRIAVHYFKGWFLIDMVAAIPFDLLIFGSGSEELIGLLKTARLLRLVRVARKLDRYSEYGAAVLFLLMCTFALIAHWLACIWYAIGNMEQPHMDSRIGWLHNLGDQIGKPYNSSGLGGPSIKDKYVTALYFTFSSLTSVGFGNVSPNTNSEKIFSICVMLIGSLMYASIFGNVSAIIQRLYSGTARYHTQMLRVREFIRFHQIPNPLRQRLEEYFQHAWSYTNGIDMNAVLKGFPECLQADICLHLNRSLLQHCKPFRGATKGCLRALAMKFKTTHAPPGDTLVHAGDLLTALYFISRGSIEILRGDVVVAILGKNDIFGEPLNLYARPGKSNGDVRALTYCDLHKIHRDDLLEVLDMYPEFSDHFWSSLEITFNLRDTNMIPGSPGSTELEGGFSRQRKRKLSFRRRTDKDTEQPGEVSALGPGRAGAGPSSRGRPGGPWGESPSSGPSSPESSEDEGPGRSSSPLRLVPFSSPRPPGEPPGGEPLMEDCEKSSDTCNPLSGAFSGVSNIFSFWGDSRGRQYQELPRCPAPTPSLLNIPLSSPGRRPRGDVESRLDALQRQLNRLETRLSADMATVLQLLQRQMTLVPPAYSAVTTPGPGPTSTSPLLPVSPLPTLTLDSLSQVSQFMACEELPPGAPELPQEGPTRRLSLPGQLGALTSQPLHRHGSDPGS
row,Compound,"hERG current change (%, negative = inhibition) at 10uM"
1,O=C(NCCO)/C(=C\c1cccs1)NC(=O)c1cccs1,18.7%
2,CCOC(=O)C1(CCc2ccccc2)CCN(C(=O)CCn2cnnn2)CC1,-43.2%
3,COc1cc(NC(=S)NC(=O)CC(C)C)ccc1NC(=O)c1cc2ccccc2o1,19.7%
4,CCN(CC)C(=O)C1CCC(CNS(=O)(=O)c2cccc3cccnc23)CC1 (centres unmarked),4.52%
5,COc1ccc(Cl)cc1NC(=O)CN1CCC(n2nnc3cc(F)ccc32)CC1,-7.93%
6,O=C(NCCc1ccccc1)/C(=C\c1cccc([N+](=O)[O-])c1)NC(=O)c1ccco1,-78.6%
7,CN(C)c1ccc(/C=C(\NC(=O)c2ccccc2)C(=O)NCCCN2CCOCC2)cc1,-10.4%
8,Cc1ccc(C(c2nnnn2Cc2ccccc2)N2CC=C(c3ccc(F)cc3)CC2)cc1 (centres unmarked),11.5%
9,COc1ccc(-n2cnnc2SC(C)C(=O)Nc2cccc([N+](=O)[O-])c2)cc1 (centres unmarked),-59.3%
10,CCOC(=O)c1sc2nc(CN3CCN(c4cccc(C(F)(F)F)c4)CC3)[nH]c(=O)c2c1C,8.43%
11,COc1cc(/C=N/NC(=O)c2cccc(NC(=O)c3ccccc3Cl)c2)ccc1O,-55.6%
12,COc1cccc(/C=C2\SC(=S)N(CC(=O)N(C)C3CCS(=O)(=O)C3)C2=O)c1 (centres unmarked),1.18%
13,Cn1cc(C=C2C(=O)OC3(CCCCC3)OC2=O)c2ccccc21,9.19%
14,CCOC(=O)c1c[nH]c2ccc3ccccc3c2c1=O,13%
15,Cc1ccc(C)c(N2CCN(C(=O)C3CCCN(c4ncnc5c4nc4n5CCCCC4)C3)CC2)c1 (centres unmarked),-33.6%
16,Cc1c(Cl)cccc1NC(=S)/C(=C(\[O-])c1ccc(Cl)s1)[n+]1ccccc1,3.76%
17,CC(=O)Nc1ccc(Nc2nc(-c3c(C)nc4ccccn34)cs2)cc1,18.4%
18,COc1ccc(/C=C/C(=O)NC(=S)NNC(=O)c2ccco2)cc1,13.8%
19,COc1ccc(/C=N/Nc2ccc([N+](=O)[O-])cc2)cc1O,10.1%

row,Compound,"hERG current change (%, negative = inhibition) at 10uM"
1,CCOc1ccc(S(=O)(=O)N2CCN(S(=O)(=O)c3ccc(C(C)=O)cc3)CC2)cc1,0.493%
2,COc1ccccc1C1CCN(Cc2ccccc2)CC1,-34.5%
3,CCOC(=O)c1c(CN2CCN(c3ccccc3)CC2)oc2cc(Br)c(O)cc12.Cl,14.3%
4,O=C(COC(=O)c1cccnc1Cl)c1ccccc1,-4.84%
5,Cc1ccc(C(=O)N2CCC3(CC2)NCCc2[nH]cnc23)cc1,-53.9%
6,CCC(C(=O)NC1CCCCC1)N(C(=O)c1snc(C(N)=O)c1N)c1ccc(OC)cc1OC (centres unmarked),-69.3%
7,O=C(CN1C(=O)NC2(CCCC2)C1=O)N1CCN(S(=O)(=O)c2cccc(C(F)(F)F)c2)CC1,-5.43%
8,CCOC(=O)c1cn(CC)c2ccc(S(=O)(=O)N3CC(C)CC(C)C3)cc2c1=O (centres unmarked),-21.7%
9,O=C(Nc1nnc(Cc2ccc(Cl)cc2)s1)c1cccnc1,13.9%
10,CCCCc1ccc(NC(=O)CSc2nc(=O)n(CCN(CC)CC)c3c2CCCC3)cc1,-66.7%
11,O=C(Nc1ncccn1)c1ccc([N+](=O)[O-])cc1[N+](=O)[O-],-7.61%
12,COc1ccc(CCNc2ccc(C(CC(N)=O)NC(=O)Cc3ccc(Br)cc3)cc2[N+](=O)[O-])cc1 (centres unmarked),4.07%
13,CCn1c(COc2ccc(=O)n(-c3ccccc3)n2)nnc1SCC(=O)OC,9.02%
14,Cc1noc(C)c1C(=O)Nc1ccccc1C(=O)NCCc1ccccc1,8.93%
15,CCOc1cc(/C=N/NS(=O)(=O)c2ccccc2)ccc1OS(=O)(=O)c1ccc(C)cc1,2.1%
16,Cn1c(=O)c2c(nc(NCc3ccco3)n2CC(O)CO)n(C)c1=O (centres unmarked),22.1%
17,Nc1c(C(=O)Nc2ccccc2F)sc2nc(-c3cccnc3)ccc12,20.9%
18,Cc1cc(NC(=O)CSCC(=O)NCc2cccc(C(F)(F)F)c2)no1,-18.7%
19,CCOc1cccc(=[NH+]C2CCCCC2)c2c(C)n(C)c(C)c12.[O-][Cl+3]([O-])([O-])[O-],-70.3%

row,Compound,"hERG current change (%, negative = inhibition) at 10uM"
1,COc1ccc(NC(=O)/C=C/c2ccc(OC(F)F)cc2)cn1,-24.7%
2,Cc1ccc(S(=O)(=O)/N=c2\scc(C)n2C)cc1,0.491%
3,N#C/C(=C/c1ccc(N2CCCCCC2)o1)c1ccc(Cl)cc1,-3.68%
4,Cc1nn(-c2ccccc2)c(C)c1NC(=O)COC(=O)CCCOc1ccccc1,6.69%
5,CCN(CC)S(=O)(=O)c1cccc(C(=O)N/N=C/c2ccc(O)c(O)c2O)c1,11.4%
6,COc1ccc(COC(=O)C2CC(=O)N(Cc3ccc(C)cc3)C2)cc1 (centres unmarked),-58.3%
7,O=S(=O)(c1ccc(Cl)nc1)N1CCCCC1,-1.17%
8,CC#CCCCC(=O)Nc1ccc(C(=O)O)cc1,1.36%
9,O=[N+]([O-])c1ccc(-[n+]2c(-c3ccccc3)cc(-c3ccccc3)cc2-c2ccccc2)cc1.[O-][Cl+3]([O-])([O-])[O-],4.73%
10,Cc1noc(C)c1COC(=O)c1cccnc1Cl,3.21%
11,Cn1cc(CNCc2cnc3ccccn23)c(-c2ccc(Oc3ccccc3)cc2)n1,-50%
12,Cc1nc2ccc([N+](=O)[O-])cc2c(=O)n1Cc1cccc(Br)c1,-4.24%
13,O=C(NCc1ccccn1)[C@H]1C[C@@H]1[C@H](NP(=O)(c1ccccc1)c1ccccc1)c1ccccc1,-9%
14,CN1CCN(C(=O)C2CCC(=O)N(CCc3cccc(F)c3)C2)CC1 (centres unmarked),12.3%
15,N#C/C(=C\c1cn(Cc2ccccc2)c2ccccc12)C(=O)NCc1ccco1,12.5%
16,CCCC(=O)Nc1nnc(Cc2ccccc2)s1,-0.72%
17,Cc1cc(N2CCN(C)CC2)n2cc(-c3ccc(F)cc3)nc2n1,-87.6%
18,CCOC(=O)CSc1nc(C)cc(C)n1,7.29%
